{"source": "PubChem BioAssay (NCATS)", "key": {"[1]": {"experiment": "qHTS to identify inhibitors of the type 1 interferon - major histocompatibility complex class I in skeletal muscle: primary screen against the NCATS Pharmaceutical Collection (AID 1347407); further: potency means the concentration at half of the fitted maximal effect", "summary_of_the_method": "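Immortalized human myoblasts (C25cl48) with HiBiT knocked into endogenous HLA-B*08:01 were stimulated with 4.0 ng/ml IFN-beta and treated with compounds ([…] top 46 uM) for 24 hrs at 37 C. HiBiT lytic luminescence read.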"}, "[2]": {"target": "Protein phosphatase 1D (Homo sapiens) (UniProt O15297)", "sequence (O15297 whole entry, looked up)": "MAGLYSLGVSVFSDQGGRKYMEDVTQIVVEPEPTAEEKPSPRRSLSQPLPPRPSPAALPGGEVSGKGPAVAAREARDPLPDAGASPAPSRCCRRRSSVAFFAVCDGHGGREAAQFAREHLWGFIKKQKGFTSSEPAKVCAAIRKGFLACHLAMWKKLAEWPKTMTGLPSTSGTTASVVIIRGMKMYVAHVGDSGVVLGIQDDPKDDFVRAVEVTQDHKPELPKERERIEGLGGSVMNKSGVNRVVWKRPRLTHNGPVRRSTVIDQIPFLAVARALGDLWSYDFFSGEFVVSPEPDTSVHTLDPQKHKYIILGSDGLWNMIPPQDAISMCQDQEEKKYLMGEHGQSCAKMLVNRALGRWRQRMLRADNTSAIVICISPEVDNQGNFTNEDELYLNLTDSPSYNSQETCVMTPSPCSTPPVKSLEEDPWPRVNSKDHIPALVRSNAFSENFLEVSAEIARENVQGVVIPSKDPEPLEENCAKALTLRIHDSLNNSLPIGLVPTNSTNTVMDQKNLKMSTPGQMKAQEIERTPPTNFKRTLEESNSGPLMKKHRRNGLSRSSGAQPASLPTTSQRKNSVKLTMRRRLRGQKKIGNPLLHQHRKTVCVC", "experiment": "RapidFire Mass Spectrometry qHTS Assay for Modulators of WT P53-Induced Phosphatase 1 (WIP1) (AID 1347424);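 further: amount of dephosphorylated VEPPL-S-QETFS peptide product formed by WIP1; series mostly up to about 63 µM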", "summary_of_the_method": "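RapidFire mass spectrometry measured dephosphorylated peptide after 5 min room-temperature reaction of 2 uM VEPPL-pS-QETFS with 10 nM WIP1 (50 mM Tris-HCl pH 7.5, 30 mM MgCl2, 0.1 mM EGTA, BSA), following 1 hr compound preincubation; 1 uM isotope-labelled product standard.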"}, "[3]": {"target": "Protein phosphatase 1D (Homo sapiens) (UniProt O15297)", "experiment": "Rhodamine-PBP qHTS Assay for Modulators of WT P53-Induced Phosphatase 1 (WIP1) (AID 1347425)", "summary_of_the_method": "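5 nM WIP1 + 10 uM Rh-PBP, 50 mM Tris pH 7.5, 30 mM MgCl2, 1 mM TCEP, 0.1 mM EGTA, BSA; cpds pinned, 1 hr RT; + 10 uM phosphopeptide; fluorescence 1-min reads x 11 min; delta = f1 - f0.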"}, "[4]": {"experiment": "Primary qHTS for inhibitors of La Crosse Virus (LACV) - induced cell death in SH-SY5Y cells (AID 1508616);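 further: top concentration of the series differs between compounds; higher means more rescue of cells from virus-induced death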", "summary_of_the_method": "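SH-SY5Y, 6000 cells/well; cpd via pin tool in DMSO; LACV 0.01 MOI; 6 d 37C 5% CO2; ATPLite, 5 min RT; luminescence normalized to ±virus DMSO controls.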"}}, "note": "Inconclusive results are not listed. Entries that show only a call come without a potency. Active and inactive are the calls of the source. The call rests on the fitted dose curve; in most records, active means well fitted curve in the direction sought with a large enough effect; inconclusive means small, poorly fitted or top-dose-only effect, or another doubt; inactive means no such curve, though single readings can be large; an effect the other way counts as inactive or inconclusive."}
{"smiles": "NC(CS)C(=O)O", "note": "(stereo unspecified)", "values": [{"measurement": "Potency", "setting": "[1]", "result": "inactive"}, {"measurement": "Potency", "setting": "[2]", "result": "inactive"}, {"measurement": "outcome", "setting": "[3]", "result": "inactive"}, {"measurement": "Potency", "setting": "[4]", "result": "inactive"}]}
{"smiles": "CN(C/C=C/c1ccccc1)Cc1cccc2ccccc12", "values": [{"measurement": "Potency", "setting": "[1]", "result": "inactive"}, {"measurement": "Potency", "setting": "[2]", "result": "inactive"}, {"measurement": "outcome", "setting": "[3]", "result": "inactive"}, {"measurement": "Potency", "setting": "[4]", "result": "inactive"}]}
{"smiles": "O=C1OCCN1/N=C/c1ccc([N+](=O)[O-])o1", "values": [{"measurement": "Potency", "setting": "[1]", "result": "inactive"}, {"measurement": "Potency", "setting": "[2]", "result": "inactive"}, {"measurement": "outcome", "setting": "[3]", "result": "inactive"}, {"measurement": "Potency", "setting": "[4]", "result": "inactive"}]}
{"smiles": "CC(C)N=C(N)/N=C(\\N)Nc1ccc(Cl)cc1", "values": [{"measurement": "Potency", "setting": "[1]", "result": "inactive"}, {"measurement": "Potency", "setting": "[2]", "result": "inactive"}, {"measurement": "outcome", "setting": "[3]", "result": "inactive"}, {"measurement": "Potency", "setting": "[4]", "result": "inactive"}]}
{"smiles": "Cc1onc(-c2c(Cl)cccc2Cl)c1C(=O)N[C@@H]1C(=O)N2[C@@H]1SC(C)(C)[C@@H]2C(=O)O", "values": [{"measurement": "Potency", "setting": "[1]", "result": "inactive"}, {"measurement": "Potency", "setting": "[2]", "result": "inactive"}, {"measurement": "outcome", "setting": "[3]", "result": "inactive"}, {"measurement": "Potency", "setting": "[4]", "result": "inactive"}]}
{"smiles": "CCCC(=O)Nc1ccc(OCC(O)CNC(C)C)c(C(C)=O)c1", "note": "(stereo unspecified)", "values": [{"measurement": "Potency", "setting": "[1]", "result": "inactive"}, {"measurement": "Potency", "setting": "[2]", "result": "inactive"}, {"measurement": "outcome", "setting": "[3]", "result": "inactive"}, {"measurement": "Potency", "setting": "[4]", "result": "inactive"}]}
{"smiles": "CC(=O)N/N=C/c1ccc([N+](=O)[O-])o1", "values": [{"measurement": "Potency", "setting": "[1]", "result": "inactive"}, {"measurement": "Potency", "setting": "[2]", "result": "inactive"}, {"measurement": "outcome", "setting": "[3]", "result": "inactive"}, {"measurement": "Potency", "setting": "[4]", "result": "inactive"}]}
{"smiles": "O=c1ccc2ccccc2o1", "values": [{"measurement": "Potency", "setting": "[1]", "result": "inactive"}, {"measurement": "Potency", "setting": "[2]", "result": "inactive"}, {"measurement": "outcome", "setting": "[3]", "result": "inactive"}, {"measurement": "Potency", "setting": "[4]", "result": "inactive"}]}
{"smiles": "CO/N=C1\\CN(c2nc3c(cc2F)c(=O)c(C(=O)O)cn3C2CC2)CC1CN", "note": "(stereo unspecified)", "values": [{"measurement": "Potency", "setting": "[1]", "result": "inactive"}, {"measurement": "outcome", "setting": "[3]", "result": "inactive"}, {"measurement": "Potency", "setting": "[4]", "result": "inactive"}]}
{"smiles": "COc1cc2c(cc1OC)C(=O)C(CC1CCN(Cc3ccccc3)CC1)C2", "note": "(stereo unspecified)", "values": [{"measurement": "Potency", "setting": "[1]", "result": "inactive"}, {"measurement": "Potency", "setting": "[2]", "result": "inactive"}, {"measurement": "outcome", "setting": "[3]", "result": "inactive"}, {"measurement": "Potency", "setting": "[4]", "result": "inactive"}]}
{"smiles": "C[C@@H]1C[C@H]2[C@@H]3C[C@H](F)C4=CC(=O)C(Cl)=C[C@]4(C)[C@@]3(F)[C@@H](O)C[C@]2(C)[C@@]1(O)C(=O)CO", "values": [{"measurement": "Potency", "setting": "[1]", "result": "inactive"}, {"measurement": "outcome", "setting": "[3]", "result": "inactive"}, {"measurement": "Potency", "setting": "[4]", "result": "inactive"}]}
{"smiles": "CCCCS(=O)(=O)N[C@@H](Cc1ccc(OCCCCC2CCNCC2)cc1)C(=O)O", "values": [{"measurement": "Potency", "setting": "[1]", "result": "inactive"}, {"measurement": "Potency", "setting": "[2]", "result": "inactive"}, {"measurement": "outcome", "setting": "[3]", "result": "inactive"}, {"measurement": "Potency", "setting": "[4]", "result": "inactive"}]}
{"smiles": "O=C(N/N=C/c1ccccc1O)c1ccncc1", "values": [{"measurement": "Potency", "setting": "[1]", "result": "inactive"}, {"measurement": "outcome", "setting": "[3]", "result": "inactive"}, {"measurement": "Potency", "setting": "[4]", "result": "inactive"}]}
{"smiles": "CCCCCCc1ccc(O)cc1O", "values": [{"measurement": "Potency", "setting": "[1]", "result": "inactive"}, {"measurement": "Potency", "setting": "[2]", "result": "inactive"}, {"measurement": "Potency", "setting": "[4]", "result": "inactive"}]}
{"smiles": "CNC(=O)CN(CCN(CCN(CC(=O)[O-])CC(=O)NC)CC(=O)[O-])CC(=O)[O-].O.[Gd+3]", "values": [{"measurement": "Potency", "setting": "[1]", "result": "inactive"}, {"measurement": "Potency", "setting": "[2]", "result": "inactive"}, {"measurement": "outcome", "setting": "[3]", "result": "inactive"}, {"measurement": "Potency", "setting": "[4]", "result": "inactive"}]}
{"smiles": "CC(=O)CC(c1ccc([N+](=O)[O-])cc1)c1c(O)c2ccccc2oc1=O", "note": "(stereo unspecified)", "values": [{"measurement": "Potency", "setting": "[1]", "result": "1490 nM (active)"}, {"measurement": "outcome", "setting": "[3]", "result": "inactive"}, {"measurement": "Potency", "setting": "[4]", "result": "inactive"}]}
{"smiles": "CN(C)/N=N/c1nc[nH]c1C(N)=O", "values": [{"measurement": "Potency", "setting": "[1]", "result": "inactive"}, {"measurement": "outcome", "setting": "[3]", "result": "inactive"}, {"measurement": "Potency", "setting": "[4]", "result": "inactive"}]}
{"smiles": "NCCCC[C@H](N[C@@H](CCc1ccccc1)C(=O)O)C(=O)N1CCC[C@H]1C(=O)O", "values": [{"measurement": "Potency", "setting": "[1]", "result": "inactive"}, {"measurement": "Potency", "setting": "[2]", "result": "inactive"}, {"measurement": "outcome", "setting": "[3]", "result": "inactive"}, {"measurement": "Potency", "setting": "[4]", "result": "inactive"}]}
